High-throughput results: PubChem, several laboratories
rCAG binder: binders of r(CAG) RNA repeats, primary screen, biochemical, fluorescence; actives 1.3% (n = 370,000); AID 651821, 2012; r(CAG) RNA repeat, TO-PRO-1 dye displacement fluorescence; inhibition, % at 3 µM;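 active = inhibition above the plate cutoff, the mean of all test compounds on that plate plus 3 SD, cut at about 35% in these data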;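 note: higher means more dye released from RNA so lower well fluorescence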
Pemphigus Ab inh: inhibitors of pemphigus antibody binding to DSG3, primary screen, biochemical, bead-based, flow cytometry, scFv-GFP | Desmoglein-3 (Homo sapiens), P32926 | DSG3-coupled beads, scFv-anti-DSG3-GFP binding; stronger effect = lower value | binding (percent of control), % at 10 µM | actives 0.48% (n = 310,000);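 active = binding more than 3 SD below its plate's average and above zero; inconclusive = below that plate limit but binding exactly zero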;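 note: hits lower antibody fragment binding to DSG3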
Target sequence (P32926 whole entry, looked up, the tested form may be a part): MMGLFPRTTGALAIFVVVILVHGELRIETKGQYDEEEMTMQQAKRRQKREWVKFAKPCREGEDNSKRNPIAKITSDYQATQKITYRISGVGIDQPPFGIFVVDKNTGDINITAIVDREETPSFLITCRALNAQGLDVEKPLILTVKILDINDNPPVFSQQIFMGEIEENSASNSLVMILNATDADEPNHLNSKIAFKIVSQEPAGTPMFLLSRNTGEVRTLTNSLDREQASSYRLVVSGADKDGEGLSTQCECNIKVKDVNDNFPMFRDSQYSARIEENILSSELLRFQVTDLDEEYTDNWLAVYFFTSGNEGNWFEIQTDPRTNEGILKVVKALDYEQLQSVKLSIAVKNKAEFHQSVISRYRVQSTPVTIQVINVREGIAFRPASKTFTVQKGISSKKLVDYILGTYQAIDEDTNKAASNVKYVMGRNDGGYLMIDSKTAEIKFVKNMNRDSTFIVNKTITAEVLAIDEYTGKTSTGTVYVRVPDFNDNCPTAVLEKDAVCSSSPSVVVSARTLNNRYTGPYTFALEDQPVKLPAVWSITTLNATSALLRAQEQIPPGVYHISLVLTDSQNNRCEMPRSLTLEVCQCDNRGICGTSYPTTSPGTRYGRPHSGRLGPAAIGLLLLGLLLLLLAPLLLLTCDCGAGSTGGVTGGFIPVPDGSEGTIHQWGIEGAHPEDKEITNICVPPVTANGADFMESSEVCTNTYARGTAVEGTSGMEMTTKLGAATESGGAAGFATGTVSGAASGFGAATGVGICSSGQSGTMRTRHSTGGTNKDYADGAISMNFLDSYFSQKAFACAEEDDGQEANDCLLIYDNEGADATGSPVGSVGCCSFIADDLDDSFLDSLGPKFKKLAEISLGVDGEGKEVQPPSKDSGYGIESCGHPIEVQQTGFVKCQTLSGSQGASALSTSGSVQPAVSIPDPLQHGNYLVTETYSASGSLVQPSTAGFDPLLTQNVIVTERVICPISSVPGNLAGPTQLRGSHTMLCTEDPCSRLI
KLK7 zymogen act: proKLK7 zymogen activators, primary screen, biochemical, fluorescence intensity | Kallikrein-7 (Homo sapiens), P49862 | purified proKLK7, EDANS-DABCYL substrate fluorescence; 100% is mature enzyme control, 0% vehicle | activation, % at 7 µM | actives 0.9% (n = 370,000) | AID 652039, 2013;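 active = activation above the mean of all tested compounds plus 3 SD, computed per campaign excluding outliers beyond control limits, cut at about 13% in these data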
ADAM17 inh: ADAM17 inhibitors, primary screen, biochemical, QFRET; recombinant ADAM17, EDANS/DABCYL FRET peptide cleavage; actives 0.83% (n = 370,000); inhibition, % at 6.95 µM; Disintegrin and metalloproteinase domain-containing protein 17 (Homo sapiens), P78536; AID 720648, 2013;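 active = inhibition above the mean of compounds lying between control limits plus 3 SD, set per campaign, cut at about 8.5% in these data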
ADAM10 inh: human ADAM10 inhibitors, primary screen, biochemical, QFRET, HTS. actives 0.62% (n = 370,000). recombinant ADAM10, EDANS/DABCYL FRET peptide cleavage, 3 h. inhibition, % at 7 µM. AID 720582, 2013;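 active = inhibition above a per-campaign cutoff equal to the mean of compounds falling between control-based bounds plus 3 SD, cut at about 20% in these data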
MPTP block: mitochondrial permeability transition pore inhibitors, primary screen, biochemical, isolated mouse mitochondria, absorbance; Ca2+ swelling absorbance, 30 min; inhibition, % at 10 µM; actives 1.4% (n = 360,000);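 active = inhibition of 50% or more, scaled per plate between neutral and stimulator controls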
ADAM10 ctr: ADAM10 inhibitors, counter-screen for ADAM17 exosite inhibitor project, biochemical, FRET, human ADAM10; shares compounds with ADAM17 inh; recombinant ADAM10, EDANS/DABCYL FRET peptide cleavage, 3 h; inhibition, % at 6.95 µM; actives 47% (n = 2,900); AID 743256, 2014;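 active = mean inhibition over the triplicate runs exceeds the activity threshold set in the earlier primary screen, cut at about 20% in these data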
ADAM17 confirm: ADAM17 inhibitors, hit retest, confirmation, biochemical, QFRET peptide cleavage; shares compounds with ADAM17 inh; recombinant ADAM17, EDANS/DABCYL QFRET peptide cleavage; inhibition, % at 6.95 µM; actives 65% (n = 2,900);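 active = mean inhibition across replicates above the hit cutoff set in the primary screen, cut at about 8.5% in these data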
Numbers stand for hits; i = inactive; ? = inconclusive; nt = no result shown. Rows were chosen to be rich in hits. Some 4.7% of all compounds tested hit in one or more screens of this group.

SMILES	rCAG binder	Pemphigus Ab inh	KLK7 zymogen act	ADAM17 inh	ADAM10 inh	MPTP block	ADAM10 ctr	ADAM17 confirm
O=C1NC(=O)C(Cc2ccc(Cl)cc2)(c2ccccc2)N1 (stereo not given)	i	nt	i	40.2	i	i	i	65.4
COc1ccc(N2C(=O)C3C(C2=O)C3(c2ccccc2)c2ccccc2)cc1 (stereo not given)	i	i	i	12.5	i	i	i	i
Cc1nn(Cc2noc(C(=O)NCc3ccccn3)n2)c(C)c1Br	i	i	i	9.6	i	i	i	i
CCOC(=O)C1(CC2CCCCO2)CCN(C(=O)Nc2cccc(SC)c2)CC1 (stereo not given)	i	i	i	9.2	i	i	i	i
CCCCCCCCN1C(=O)[C@@H](CC(=O)NCCc2ccccc2OC)C[C@@]2(C(=O)OC)C1=C[C@H](C(C)(C)C)O[C@@H]2C	i	nt	i	i	i	nt	nt	nt
CCCc1cc(C(=O)N2CCN(c3ccc(C(F)(F)F)cn3)CC2)sc1C	i	i	i	12	i	i	21	14
COc1ccc(CCNC(=O)c2cc(-c3ccco3)nc3ccccc23)cc1	i	nt	i	9.5	i	nt	i	i
O=c1oc2ccccc2c2c1ccc1ccccc12	i	i	i	i	i	i	nt	nt
Cc1ccc(S(=O)(=O)N2C3CCCCC3O[C@H]2CC(=O)c2ccc(F)cc2)cc1 (stereo not given in full)	i	nt	i	9.6	i	i	i	i
COc1ccc(CCNS(=O)(=O)c2ccc(N3CCCC3=O)cc2)cc1	i	i	i	12	i	i	i	i
O=C(NCC1CCCO1)c1cnn2c1NC(c1ccccc1)CC2C(F)(F)F (stereo not given)	i	i	i	11.0	i	i	i	i
CCc1nnc(NS(=O)(=O)c2ccc(NC(=O)c3ccccc3O)cc2)s1	i	i	i	i	i	i	nt	nt
O=C(Nc1ccccc1C(=O)NCC1CC1)c1cccs1	i	nt	i	i	i	nt	nt	nt
CC(NC(=O)COC(=O)C1(C)CC1(Cl)Cl)c1ccccc1 (stereo not given)	i	nt	i	8.8	i	i	30.1	9.5
N#CCCN(CCC#N)C(=O)C1c2ccccc2Oc2ccccc21	i	i	i	i	i	i	nt	nt
Cc1cc(NC(=O)COC(=O)CCNS(=O)(=O)c2cccc(C(F)(F)F)c2)no1	i	i	i	i	i	i	nt	nt
CCOc1ccc(S(=O)(=O)NCCC(=O)NCc2ccc(OC)c(OC)c2)cc1	i	i	i	i	i	i	nt	nt
CCOC(=O)C1=C(O)/C(=C\c2cccs2)N=C1C	i	i	i	10.0	i	i	i	i
O=C(Nc1cccc(C(F)(F)F)c1)Nc1nnc([C@H]2C[C@H](O)[C@@H](CO)O2)s1	i	nt	i	i	i	i	nt	nt
Clc1cccc(CN2CCN(c3ncc(Cc4ccccc4)cn3)CC2)c1Cl	i	nt	i	i	i	nt	nt	nt
O=C(CN1C(=O)NC2(CCCCCC2)C1=O)Nc1ccc(Br)cc1Br	i	i	i	i	i	i	nt	nt
CCc1cc(-c2n[nH]c(C)c2-c2ccccc2Cl)c(O)cc1OC	i	i	i	8.7	i	i	32.3	15.7
CCOC(=O)C1CC(=NO)c2ccc(OC)c(OC)c2C1 (stereo not given)	i	i	i	i	i	i	nt	nt
COC(=O)[C@@]12C[C@@H](CC(=O)NCc3cccc4ccccc34)C(=O)N(Cc3ccc4c(c3)OCO4)C1=CCC(C)(C)C2	i	nt	i	8.9	i	i	20.3	11.7
